# Data as given in PubChem BioAssay AID540254 (Southern Research Specialized Biocontainment Screening …, 2011).
# Out of some 1,800 compounds screened, fewer than 10 were called active. These entries were drawn from the full list. Measured potencies and affinities stand elsewhere. Unmarked numbers belong to inactive results. The rule behind the calls is not given here.
# Experiment: antiviral activity against H1N1 influenza, dose response, cell-based, strain KY180 (AID 540254)
# Conditions: H1N1 KY180 influenza antiviral cell-based screen; series mostly up to 40 µM; inhibition: at the top concentration
row,SMILES,inhibition
1,COCc1cc(=O)[nH]c(Nc2nc3ccc(C)cc3o2)n1,-2.53%
2,O=C(CCCN1C(=O)c2ccccc2C1=O)Nc1sc2c(c1C(=O)NCc1ccco1)CCC2,0.56%
3,Cc1ccc(-c2nc3ncccn3c2Nc2ccc3c(c2)OCO3)o1,9.17%
4,O=[N+]([O-])c1cc(/C=N/N/C(=N/c2ccccn2)c2ccccn2)ccc1O,0%
5,O=[N+]([O-])c1cc2no[n+]([O-])c2cc1N1CCCCC1,-1.97%
6,CCOc1ccc(C(=O)N/N=C/c2cccc3cccnc23)cc1,-4.25%
7,Cc1nc2ccc(S(=O)(=O)Nc3cccc(-c4nc5cccnc5s4)c3C)cc2s1,0%
8,COc1cc(C2CC(=O)Oc3c(C(CCN4CCCC(C)C4)c4ccc(N(C)C)cc4)c(OC)cc(OC)c32)cc(OC)c1OC (stereo not drawn),-2.46%
9,CCOc1cc2c(cc1OCC)-n1cccc1C(c1ccc(C(C)C)cc1)NC2 (stereo not drawn),0%
10,CSc1cccc(NC(=S)N(CCN(C)C)C(C)c2ccccn2)c1 (stereo not drawn),29%
11,Cc1ccccc1NC(=S)N(CCN(C)C)C(C)c1ccccn1 (stereo not drawn),6.16%
12,O=C(Cn1cc(SCc2ccc(Cl)cc2)c2ccccc21)N1CCOCC1,0%
13,O=C1C(NS(=O)(=O)c2ccc(Br)cc2)=C(N2CCCCC2)C(=O)c2ccccc21,-2.53%
14,CCN(CC)C(=O)CCc1nc2sc3c(c2c(=O)[nH]1)CCCC3,0%
15,O=C(CN1CCN(Cc2cccc(Cl)c2)C1=O)NCc1ccccn1,2.46%
16,Cc1ccc(Cl)c(NC(=O)COC(=O)CNS(=O)(=O)/C=C/c2ccccc2)c1Cl,1.27%
17,CC(C)C(=O)N(c1ccc2oc(=O)sc2c1)S(=O)(=O)c1ccccc1,-1.01%
18,CC(=NNC(=S)N1CCC1)c1ccccn1,-2.46%
19,COc1ccccc1C(CCNCc1ccc(N(C)C)cc1)c1ccc(OC(C)C)cc1 (stereo not drawn),-1.27%
20,CSC1=NC(C)(C)CC2(C)Nc3ccccc3N12 (stereo not drawn),11.4%
21,Cc1cccn2cc(CCNS(=O)(=O)c3ccc4c(c3)OCCO4)nc12,-1.27%
22,Cc1cc(C(=O)N/N=C/c2cc([N+](=O)[O-])ccc2O)c2ccccc2n1,-1.01%
23,CC(C)(C)c1nnc(N/N=C/c2cc(Br)ccc2O)n(N)c1=O,0%
